# Reference: PubChem BioAssay (Tox21)
# Inconclusive results are not listed. Where a call stands in place of a potency, no number is given. The source made the active and inactive calls. Unless noted, calls follow the shape of the dose curve; as a rule, active = well fitted curve in the direction sought with a large enough effect in the repeat runs; inconclusive = weak or mixed curves; inactive = no such curve, though single readings can be large; an effect the other way counts as inactive or inconclusive.
# Tests used:
# [1] = qHTS assay to identify aromatase inhibitors - cell viability counter screen (AID 743084);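 also: cells stimulated with testosterone during compound exposure; nearly all actives have a fitted effect of over 55% in size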
# [2] = target: Aryl hydrocarbon receptor (Homo sapiens) (UniProt P35869); test: qHTS assay to identify small molecule that activate the aryl hydrocarbon receptor (AhR) signaling pathway (AID 743085); also: nearly all actives have a fitted effect of over 15% in size; also: potency is read from the fitted curve at half-maximal effect;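 as to activation: HG2L7.5c1 human HepG2 liver cells with stably integrated DRE-driven firefly reporter; series mostly up to about 70 µM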
# How it was run: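 Reporter assay in engineered HepG2 line HG2L7.5c1, whose plasmid carries twenty dioxin responsive elements upstream of firefly luciferase. Treatment lasted 24 h at 37C; ONE-Glo luminescence gauged induction.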
# [3] = qHTS assay to identify small molecule that activate the aryl hydrocarbon receptor (AhR) signaling pathway - cell viability counter screen (AID 743086);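 also: HepG2 liver cells carrying the AhR DRE luciferase reporter; series mostly up to about 70 µM; nearly all actives have a fitted effect of over 45% in size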
# How it was run: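 Cytotoxicity counter screen: CellTiter-Fluor signal (30 min, 37 C) in 4000 HepG2 cells/well carrying the DRE-luciferase reporter, following 24 h compound exposure at 37 C.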
# [4] = target: Peroxisome proliferator-activated receptor gamma (Homo sapiens) (UniProt P37231); test: qHTS assay to identify small molecule agonists of the peroxisome proliferator-activated receptor gamma (PPARg) signaling pathway (AID 743094; active = well fitted activation curve with a large enough effect in the signal ratio in the repeat runs, not every such curve was filed as active; the % refers to the signal ratio; also: potency is read from the fitted curve at half-maximal effect)
# How it was run: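 Reporter activation was scored by fluorescence of cleaved LiveBLAzer B/G substrate (1 h, room temperature) in PPARg-bla HEK293H cells previously treated 17 h at 37C with DMSO-dissolved compounds.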
# [5] = target: Peroxisome proliferator-activated receptor gamma (Homo sapiens) (UniProt P37231); test: qHTS assay to identify small molecule antagonists of the peroxisome proliferator-activated receptor gamma (PPARg) signaling pathway (AID 743191; calls by dose curve; also: nearly all actives have a fitted effect of over 30% in size; also: potency is read from the fitted curve at half-maximal effect)
# How it was run: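 Beta-lactamase reporter under UAS control in HEK293H PPARg-bla cells; compound treatment 17 h at 37C. Read-out: fluorescence intensity after 1 h room-temperature incubation with LiveBLAzer B/G FRET substrate.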
# [6] = qHTS assay to identify small molecule antagonists of the peroxisome proliferator-activated receptor gamma (PPARg) signaling pathway - cell viability counter screen (AID 743194); conditions: Potency: co-treated with 50 nM rosiglitazone unless noted; also: nearly all actives have a fitted effect of over 55% in size
# How it was run: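 Viability was measured as CellTiter-Glo luminescence in GeneBLAzer PPARg UAS-bla HEK293H cells. These cells had been exposed 17 h at 37 C to compounds together with rosiglitazone at 50 nM final, with the beta-lactamase readout taken in the same wells.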
# [7] = qHTS assay for small molecule agonists of the antioxidant response element (ARE) signaling pathway (AID 743202; active = well fitted activation curve with a large enough effect in the signal ratio in the repeat runs, not every such curve was filed as active; the % refers to the signal ratio; also: potency is read from the fitted curve at half-maximal effect)
# How it was run: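 Beta-lactamase reporter activity, read as fluorescence intensity, reflects ARE/Nrf2 pathway induction in HepG2 cells after 16 h compound exposure at 37 C; substrate loading was 2 h at room temperature.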
# [8] = qHTS assay for small molecule agonists of the antioxidant response element (ARE) signaling pathway - cell viability counter screen (AID 743203; calls by dose curve; also: nearly all actives have a fitted effect of over 55% in size)
# How it was run: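 Viability counter screen: stably transfected ARE-bla HepG2 line, 16 hrs compound exposure at 37C/5% CO2, ATP-based CellTiter-Glo luminescence measured in the reporter wells.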
# [9] = qHTS assay for small molecule activators of the heat shock response signaling pathway - cell viability counter screen (AID 743209); also: nearly all actives have a fitted effect of over 50% in size
# How it was run: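 Viability of HSE-bla HeLa cells is measured with CellTiter-Glo in the wells already used for the reporter read. Compound exposure lasts 5 h at 37 C, and luminescence is read after 30 min at room temperature.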
# [10] = qHTS assay for small molecule activators of the heat shock response signaling pathway (AID 743210; active = well fitted activation curve with a large enough effect in the signal ratio in the repeat runs, with a control signal flat, not every such curve was filed as active; the % refers to the signal ratio;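 also: HeLa cells with beta-lactamase reporter driven by heat shock elements; series mostly up to about 63 µM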)
# How it was run: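 Fluorescence from a cleaved B/G FRET substrate (2.5 h, room temp) reports HSE-driven beta-lactamase in HeLa cells treated 5 h at 37 C with DMSO-dissolved compounds.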
# [11] = qHTS assay to identify small molecule agonists of the peroxisome proliferator-activated receptor delta (PPARd) signaling pathway - cell viability counter screen (AID 743211); also: nearly all actives have a fitted effect of over 55% in size
# How it was run: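 Multiplexed format: after the 2 h room-temperature LiveBLAzer B/G FRET step, CellTiter-Glo was added to the same wells. Luminescence after 30 min gave cell viability; compound exposure was 17 h at 37C.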
# [12] = qHTS assay to identify small molecule antagonists of the peroxisome proliferator-activated receptor delta (PPARd) signaling pathway - cell viability counter screen (AID 743213); also: nearly all actives have a fitted effect of over 50% in size
# How it was run: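 Cytotoxicity counter screen: CellTiter-Glo luminescence read 30 min after addition, in the same wells as the reporter assay. There, PPARd UAS-bla HEK293H cells (3000/well) were treated 17 h at 37 C with compound and 300 nM L165041.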
# [13] = target: Bile acid receptor (Homo sapiens) (UniProt Q96RI1); test: qHTS assay to identify small molecule antagonists of the farnesoid-X-receptor (FXR) signaling pathway (AID 743217; active = well fitted inhibition curve with a large enough effect in the signal ratio in the repeat runs, not every such curve was filed as active; the % refers to the signal ratio)
# How it was run: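 Screen of the Tox21 10K library in quantitative HTS format using FXR-UAS-bla HEK 293T reporter cells. Agonist chenodeoxycholic acid, 50 uM final, added with compounds; 16 h incubation at 37 °C; beta-lactamase FRET fluorescence measured.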
# [14] = qHTS assay to identify small molecule agonists of the farnesoid-X-receptor (FXR) signaling pathway - cell viability counter screen (AID 743218); also: nearly all actives have a fitted effect of over 45% in size
# How it was run: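 Viability of FXR-bla HEK 293T cells is measured by ATP-based CellTiter-Glo luminescence following 16 h compound treatment at 37 C and a prior 2 h room-temperature beta-lactamase substrate step.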
# [15] = target: Bile acid receptor (Homo sapiens) (UniProt Q96RI1); test: qHTS assay to identify small molecule agonists of the farnesoid-X-receptor (FXR) signaling pathway (AID 743220; active = well fitted activation curve with a large enough effect in the signal ratio in the repeat runs, not every such curve was filed as active; the % refers to the signal ratio)
# How it was run: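 FXR-UAS-bla HEK 293T cells carrying a UAS-driven beta-lactamase reporter were plated for 5 h at 37C/5% CO2, then exposed to DMSO-dissolved Tox21 10K compounds for 16 h at 37C. A LiveBLAzer B/G FRET substrate was loaded for 2 h at room temperature before fluorescence reading.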
# [16] = qHTS assay to identify small molecule antagonists of the farnesoid-X-receptor (FXR) signaling pathway - cell viability counter screen (AID 743221; active = well fitted cell-killing curve with a large enough effect in the repeat runs, not every such curve was filed as active; also: nearly all actives have a fitted effect of over 50% in size)
# How it was run: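 CellTiter-Glo, 30 min RT, luminescence; same wells as the LiveBLAzer FRET read. Cells: FXR-UAS-bla HEK 293T. Treatment: compound with chenodeoxycholic acid 50 uM final, 16 h at 37 C.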
# [17] = target: Vitamin D3 receptor (Homo sapiens) (UniProt P11473); test: qHTS assay to identify small molecule agonists of the vitamin D receptor (VDR) signaling pathway (AID 743222; calls by dose curve; also: potency is read from the fitted curve at half-maximal effect)
# How it was run: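 Fluorescence from cleaved LiveBLAzer B/G FRET substrate served as readout. VDR-bla cells had been treated 16 h at 37C with test compounds in DMSO, following a 4 h settling period, and substrate was loaded for 2 h at RT.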
# [18] = target: Vitamin D3 receptor (Homo sapiens) (UniProt P11473); test: qHTS assay to identify small molecule antagonists of the vitamin D receptor (VDR) signaling pathway (AID 743223; active = well fitted inhibition curve with a large enough effect in the signal ratio in the repeat runs, not every such curve was filed as active; the % refers to the signal ratio)
# How it was run: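 After VDR-bla cells are plated and left 4 h at 37C, DMSO-dissolved compounds and 3 nM (final) calcitriol agonist are added. Incubation continues 16 h at 37C; FRET beta-lactamase substrate then develops 2 h at room temperature.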
# [19] = target: Peroxisome proliferator-activated receptor delta (Homo sapiens) (UniProt Q03181); test: qHTS assay to identify small molecule antagonists of the peroxisome proliferator-activated receptor delta (PPARd) signaling pathway (AID 743215; active = well fitted inhibition curve with a large enough effect in the signal ratio in the repeat runs, not every such curve was filed as active; the % refers to the signal ratio;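 also: cells stimulated with agonist L165041 at 300 nM final during compound exposure; series mostly up to about 62 µM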)
# How it was run: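 Plated HEK293H PPARd-bla cells rested 5 h at 37 C and 5% CO2. Compound, then agonist L165041 at 300 nM final, was added; 17 h at 37 C followed. Substrate loading, 2 h room temperature, fluorescence measured.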
# [20] = target: Peroxisome proliferator-activated receptor delta (Homo sapiens) (UniProt Q03181); test: qHTS assay to identify small molecule agonists of the peroxisome proliferator-activated receptor delta (PPARd) signaling pathway (AID 743212; calls by dose curve;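 also: HEK293H cells with PPARd UAS beta-lactamase reporter GeneBLAzer system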)
# How it was run: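 Steps: seed PPARd-bla HEK293H cells; incubate 5 h, 37 C, 5% CO2; add compounds in DMSO; incubate, 37 C; add LiveBLAzer B/G FRET substrate; hold 2 h at room temperature; measure fluorescence.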
# Sequence of Bile acid receptor (Homo sapiens) (Q96RI1 whole entry, looked up): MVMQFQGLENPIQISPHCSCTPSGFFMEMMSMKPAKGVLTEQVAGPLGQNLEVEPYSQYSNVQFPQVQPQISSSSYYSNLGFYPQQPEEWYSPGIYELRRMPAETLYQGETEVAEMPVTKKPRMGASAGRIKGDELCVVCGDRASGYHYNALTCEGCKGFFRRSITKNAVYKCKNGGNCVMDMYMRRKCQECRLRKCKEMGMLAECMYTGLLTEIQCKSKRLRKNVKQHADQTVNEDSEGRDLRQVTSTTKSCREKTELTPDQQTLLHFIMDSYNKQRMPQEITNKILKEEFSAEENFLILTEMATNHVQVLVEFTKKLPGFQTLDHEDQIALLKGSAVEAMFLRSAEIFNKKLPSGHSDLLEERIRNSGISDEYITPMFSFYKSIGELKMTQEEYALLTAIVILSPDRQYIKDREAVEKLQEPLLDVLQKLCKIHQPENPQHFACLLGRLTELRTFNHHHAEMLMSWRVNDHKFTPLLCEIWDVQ
# Sequence of Vitamin D3 receptor (Homo sapiens) (P11473 whole entry, looked up): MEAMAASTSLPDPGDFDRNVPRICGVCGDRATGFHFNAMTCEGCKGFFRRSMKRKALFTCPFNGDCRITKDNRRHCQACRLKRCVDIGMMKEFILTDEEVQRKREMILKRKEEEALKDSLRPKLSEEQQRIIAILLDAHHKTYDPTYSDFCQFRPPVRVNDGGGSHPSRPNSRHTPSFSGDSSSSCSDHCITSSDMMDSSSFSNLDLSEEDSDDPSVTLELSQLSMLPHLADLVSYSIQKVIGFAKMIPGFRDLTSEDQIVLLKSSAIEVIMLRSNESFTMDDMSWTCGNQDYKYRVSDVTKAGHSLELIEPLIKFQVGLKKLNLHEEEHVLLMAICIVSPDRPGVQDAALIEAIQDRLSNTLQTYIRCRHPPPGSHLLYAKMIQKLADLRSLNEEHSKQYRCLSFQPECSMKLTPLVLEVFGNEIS
# Sequence of Aryl hydrocarbon receptor (Homo sapiens) (P35869 whole entry, looked up): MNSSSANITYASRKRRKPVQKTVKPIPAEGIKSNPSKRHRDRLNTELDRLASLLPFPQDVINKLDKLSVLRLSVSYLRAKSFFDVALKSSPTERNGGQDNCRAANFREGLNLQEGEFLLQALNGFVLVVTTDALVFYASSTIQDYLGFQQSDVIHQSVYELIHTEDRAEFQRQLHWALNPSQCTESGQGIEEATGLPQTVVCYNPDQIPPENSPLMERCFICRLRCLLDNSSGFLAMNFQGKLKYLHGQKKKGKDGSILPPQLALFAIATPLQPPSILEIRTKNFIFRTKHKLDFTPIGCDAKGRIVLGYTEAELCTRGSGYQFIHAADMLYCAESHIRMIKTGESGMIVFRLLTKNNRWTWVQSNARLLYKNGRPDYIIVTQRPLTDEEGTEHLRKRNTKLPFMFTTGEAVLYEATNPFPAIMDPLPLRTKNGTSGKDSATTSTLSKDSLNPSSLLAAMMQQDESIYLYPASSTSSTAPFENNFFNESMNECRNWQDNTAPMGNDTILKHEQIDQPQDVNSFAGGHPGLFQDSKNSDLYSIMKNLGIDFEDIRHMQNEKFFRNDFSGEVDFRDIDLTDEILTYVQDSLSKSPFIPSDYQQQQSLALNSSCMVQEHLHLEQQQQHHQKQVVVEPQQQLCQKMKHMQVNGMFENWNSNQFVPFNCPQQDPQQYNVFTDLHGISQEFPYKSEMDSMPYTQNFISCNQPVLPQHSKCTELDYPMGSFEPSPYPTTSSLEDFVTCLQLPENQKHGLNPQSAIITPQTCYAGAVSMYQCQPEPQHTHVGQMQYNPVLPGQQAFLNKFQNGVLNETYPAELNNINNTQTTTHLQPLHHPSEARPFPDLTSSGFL
# Sequence of Peroxisome proliferator-activated receptor delta (Homo sapiens) (Q03181 whole entry, looked up): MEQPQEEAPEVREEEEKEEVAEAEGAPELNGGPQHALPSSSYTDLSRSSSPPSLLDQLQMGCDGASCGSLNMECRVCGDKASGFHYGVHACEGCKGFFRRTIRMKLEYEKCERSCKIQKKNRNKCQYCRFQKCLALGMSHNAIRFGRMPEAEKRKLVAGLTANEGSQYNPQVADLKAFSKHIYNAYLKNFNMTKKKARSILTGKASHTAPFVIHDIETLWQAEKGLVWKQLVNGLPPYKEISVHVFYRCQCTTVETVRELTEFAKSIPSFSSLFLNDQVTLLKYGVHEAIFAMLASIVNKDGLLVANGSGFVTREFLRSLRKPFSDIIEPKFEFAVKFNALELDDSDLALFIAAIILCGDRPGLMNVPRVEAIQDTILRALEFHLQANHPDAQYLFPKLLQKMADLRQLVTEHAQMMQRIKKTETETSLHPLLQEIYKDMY
# Sequence of Peroxisome proliferator-activated receptor gamma (Homo sapiens) (P37231 whole entry, looked up): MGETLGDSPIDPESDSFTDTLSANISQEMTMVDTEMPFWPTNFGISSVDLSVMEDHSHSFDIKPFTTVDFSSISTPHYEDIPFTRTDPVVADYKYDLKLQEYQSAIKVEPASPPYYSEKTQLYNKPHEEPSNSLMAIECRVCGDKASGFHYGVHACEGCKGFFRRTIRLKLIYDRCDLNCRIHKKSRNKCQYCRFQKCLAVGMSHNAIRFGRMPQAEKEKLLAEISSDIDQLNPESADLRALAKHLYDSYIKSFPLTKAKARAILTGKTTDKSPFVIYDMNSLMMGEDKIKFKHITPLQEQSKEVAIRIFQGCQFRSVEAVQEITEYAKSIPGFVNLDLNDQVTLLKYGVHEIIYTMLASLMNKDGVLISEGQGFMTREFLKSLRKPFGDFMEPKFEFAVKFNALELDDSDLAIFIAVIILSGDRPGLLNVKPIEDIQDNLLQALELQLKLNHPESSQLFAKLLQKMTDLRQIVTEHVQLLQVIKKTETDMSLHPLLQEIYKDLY
SMILES,Potency [1],Potency [2],Potency [3],Potency [4],Potency [5],Potency [6],Potency [7],Potency [8],Potency [9],Potency [10],Potency [11],Potency [12],Potency [13],Potency [14],Potency [15],Potency [16],Potency [17],Potency [18],Potency [19],Potency [20]
CC(C)Br,inactive,inactive,inactive,inactive,inactive,inactive,inactive,inactive,inactive,inactive,inactive,inactive,inactive,inactive,inactive,inactive,inactive,inactive,–,–
Clc1ccc(C(Cl)(Cl)Cl)cc1Cl,inactive,26.7 µM (active),inactive,inactive,inactive,inactive,–,inactive,inactive,inactive,inactive,inactive,–,–,–,inactive,inactive,inactive,inactive,–
Cc1ccc(C)c2ccccc12,inactive,inactive,inactive,inactive,–,–,inactive,inactive,inactive,inactive,–,–,inactive,inactive,–,inactive,inactive,inactive,inactive,inactive
CCOP(=O)(Sc1ccccc1)Sc1ccccc1,inactive,inactive,inactive,inactive,54.9 µM (active),inactive,–,inactive,inactive,–,inactive,inactive,inactive,–,–,inactive,inactive,inactive,inactive,inactive
Cc1c([N+](=O)[O-])cc2c(c1[N+](=O)[O-])C(C)(C)CC2(C)C,inactive,inactive,inactive,inactive,inactive,inactive,–,inactive,inactive,–,–,–,–,inactive,–,inactive,–,inactive,inactive,inactive
CCN(CC)CCc1c[nH]c2ccccc12,inactive,inactive,inactive,inactive,–,inactive,–,inactive,inactive,–,inactive,inactive,inactive,inactive,inactive,inactive,–,–,–,–
CCOP(=S)(OCC)Oc1cc(C)nc(N(CC)CC)n1,inactive,2.73 µM (active),inactive,inactive,–,inactive,–,inactive,inactive,inactive,–,inactive,inactive,–,inactive,–,inactive,inactive,inactive,inactive
Cc1nn(-c2cc(NS(C)(=O)=O)c(Cl)cc2Cl)c(=O)n1C(F)F,inactive,inactive,inactive,inactive,–,inactive,–,inactive,inactive,inactive,inactive,inactive,–,inactive,–,inactive,inactive,inactive,–,inactive
CC1CN1 (stereo not given),inactive,inactive,inactive,inactive,–,inactive,inactive,inactive,inactive,inactive,inactive,inactive,–,inactive,–,inactive,–,–,inactive,inactive
CC(Cc1ccc(O)cc1)NCC(O)c1cc(O)cc(O)c1 (stereo not given),inactive,inactive,inactive,inactive,inactive,inactive,inactive,inactive,inactive,inactive,inactive,–,inactive,–,–,inactive,inactive,–,inactive,–
c1csc(-c2ccc(-c3cccs3)s2)c1,inactive,24.3 µM (active),inactive,21.9 µM (active),–,inactive,2.73 µM (active),inactive,inactive,–,inactive,–,inactive,inactive,–,inactive,24.5 µM (active),–,–,–
COc1ccc2[nH]cc(CCN(C(C)C)C(C)C)c2c1,inactive,22.2 µM (active),inactive,inactive,–,inactive,–,inactive,inactive,–,–,–,–,–,–,–,inactive,inactive,inactive,inactive
CN1[C@@H]2CC[C@H]1CC(O)C2 (stereo not given in full),inactive,inactive,inactive,inactive,inactive,inactive,inactive,inactive,inactive,inactive,inactive,inactive,–,inactive,–,inactive,inactive,inactive,inactive,inactive
Oc1cccc(Cl)c1Cl,inactive,inactive,inactive,inactive,–,inactive,inactive,inactive,inactive,inactive,inactive,–,–,inactive,–,inactive,–,–,inactive,–
CC(C)N(C(=O)SC/C(Cl)=C/Cl)C(C)C,inactive,inactive,inactive,inactive,–,inactive,inactive,inactive,inactive,–,–,inactive,inactive,inactive,inactive,inactive,inactive,inactive,inactive,–
ClCBr,inactive,inactive,inactive,inactive,inactive,inactive,–,inactive,inactive,inactive,inactive,inactive,inactive,inactive,–,inactive,inactive,–,inactive,inactive
Nc1nc(N)nc(Cl)n1,inactive,inactive,inactive,inactive,inactive,inactive,inactive,inactive,inactive,–,inactive,–,–,inactive,–,inactive,–,–,–,–
